SMILES strings stand for the structures. The campaign covered roughly 1,100 compounds. About 40 (4%) were called active. Only a sample is shown. Unmarked numbers belong to inactive results.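 How the source made its calls: active means average inhibition above the solvent-only control wells' mean plus 3 SD (cut at about 15% in these data); inactive means the rest.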

A short description of this assay: TTR promoter reporter inhibitors in hepatoma cells, counter-screen for TTR transcription activator project, cell-based, luminescence, HuH7 hepatoma (AID 1117279).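 Further: 0% = cells with DMSO only and 100% = cells with inhibitor control FD; inhibitors lower well luminescence so higher value means more inhibition.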 Conditions: HuH7 TTR promoter-Gaussia luciferase reporter, at 16.7 µM, stronger effect = higher value. On the technique in general: Counterscreens check selectivity or assay interference.
For `CCCCN(C)CCNC(=O)C1CCCN(S(=O)(=O)c2cccc3nsnc23)C1` (stereo unspecified), the inhibition was -18%.

On to `C[C@H](NC(=O)C1CCN(S(=O)(=O)c2ccccc2)CC1)C(=O)NCc1ccccc1`, for which the inhibition was -13.1%.

On to `COc1cccc(-c2cnc(C(O)c3ccccc3OC)[nH]2)c1` (stereo unspecified), for which the inhibition is -13.2%.

As to `O=S(=O)(NCCCN1CCOCC1)c1ccc(F)c(Cl)c1`, the inhibition was -2.54%.

For `Cc1cc(C)c2nc3nc(C)cc(C)c3c(N)c2c1`, the inhibition was -40.1%.

In the case of `Brc1ccc(/C=N/N2CCN(C3c4ccccc4-c4ccccc43)CC2)s1`, the inhibition is -10.1%.

In the case of `C(=N\n1cnnc1)/c1cccnc1`, the inhibition is -6.37%.

`Cc1cccc(N2C(=O)CC(SC(N)=Nc3ccccc3)C2=O)c1` (stereo unspecified): the inhibition was -9.09%.

For `O=C(O)Cn1c(Cc2ccccc2)nc2ccccc21`, the inhibition is -10%.

Turning to `COc1cc(C(C)=O)ccc1OC(C)C(=O)Nc1ccc(S(=O)(=O)N2CCCC2)cc1` (stereo unspecified), the inhibition was -21.8%.

As to `CCOc1ccc(NC(=O)COc2ccc(S(=O)(=O)N3CCCC3)cc2)cc1`, the inhibition was -11.3%.

Turning to `Cc1ccc(CN2CCCOCCS2(=O)=O)cc1`, the inhibition is -6.05%.

As for `Cc1c(NS(=O)(=O)c2ccc(NC3CCCC3)c([N+](=O)[O-])c2)c(=O)n(-c2ccccc2)n1C`, the inhibition is 17.4% (active).

With `Cc1nc(-c2ccc(Cl)cc2)sc1C(=O)NN`, the inhibition is -6.37%.

`O=C(NNC1=NCCC1)c1cccc(S(=O)(=O)N2CCCCC2)c1`: the inhibition is -4.93%.

In the case of `COC(=O)c1cnn2c(C(F)(F)F)cc(-c3ccco3)nc12`, the inhibition was 2.2%.

For `N=c1ccn(CC(=O)NC(N)=O)c2ccccc12`, the inhibition was -11.8%.

As to `CCCCCc1ccc(-c2cn(Cc3ccc4ccccc4c3)nn2)cc1`, the inhibition was -10.2%.

For `O=C(NNC(=O)c1cc(S(=O)(=O)N2CCCCC2)ccc1Cl)c1ccccc1O`, the inhibition is -22.3%.

With `COc1ccc(C2c3ccc(O)cc3Oc3ncn(CCCO)c(=N)c32)cc1OC` (stereo unspecified), the inhibition was -4.61%.

As to `O=C(O)C1OC(C(=O)O)C2C1C(F)(F)C2(F)F` (stereo unspecified), the inhibition is -13.2%.

For the compound `O=S(=O)(NCc1ccccc1Br)c1ccccc1Br`, the inhibition is 6.86%.

For `CC(C)NC(=O)c1ccc(Sc2ccccc2)c([N+](=O)[O-])c1`, the inhibition is -1.16%.

As to `CC(C)(C)C1CCC(OC(=O)CCC(=O)Nc2ccccc2)CC1` (stereo unspecified), the inhibition is -7.82%.

As to `COc1ccc(-c2oc3ncn(Cc4ccco4)c(=N)c3c2-c2ccc(OC)cc2)cc1`, the inhibition is 1.5%.

In the case of `COc1cc(N2C(=O)CC3(CCCC3)CC2=O)cc(OC)c1OC`, the inhibition is -8.06%.

With `O=C(CS(=O)(=O)c1ccccc1)Nc1ccc(S(=O)(=O)Nc2ccccn2)cc1`, the inhibition is -15.3%.

In the case of `Nc1nc(SCC(=O)Nc2ccc(Cl)c([N+](=O)[O-])c2)n[nH]1`, the inhibition is -10%.

Consider `O=C(CCC(=O)c1cccs1)NCc1ccccc1`, for which the inhibition is -6.29%.

Regarding `COc1ccc(S(=O)(=O)NCC(=O)NCc2cc(=O)n(C)c(=O)n2C)cc1F`, the inhibition was -4.59%.

In the case of `CCCCOCCCNC(=O)C[C@H]1C[C@@]2(C(=O)OC)C(=C[C@H](C(C)(C)C)O[C@@H]2C)N(CCc2ccc(OC)c(OC)c2)C1=O`, the inhibition is -3.28%.

Take `CCOC(=O)c1c(-c2ccccc2)oc2ccc(OCC(N)=O)cc12`: the inhibition is -17.5%.

Regarding `O=C1c2cccc(OCC(=O)N3N=C(c4cccs4)CC3c3ccc(F)cc3)c2CCN1Cc1ccccc1` (stereo unspecified), the inhibition was 9.54%.

`CCOc1ccc(N=C2NC(=O)S/C2=C\c2ccc(O)cc2)cc1`: the inhibition was 24.4% (active).

As for `CCCCc1cc(=O)oc2cc(C)cc(OCc3nn[nH]n3)c12`, the inhibition was -25.9%.

Take `COc1ccccc1N1CCN(Cc2cc(OC)c3c(c2)OCO3)CC1`: the inhibition was -8.45%.

Turning to `O=C(Nc1ccccc1C(=O)N1CCCCCC1)c1ccccc1Cl`, the inhibition was -17.5%.

For the compound `Cn1cc(CN2CCCC(CO)C2)c(-c2ccc(Oc3ccccc3)cc2)n1` (stereo unspecified), the inhibition is -9.5%.

Regarding `O=C(NC(=O)c1ccccc1N1CCCCC1)Nc1ccc(Br)cc1`, the inhibition was -2.62%.

With `Cc1c(C#N)c(NC(=O)c2ccccc2)n(Cc2ccccc2)c1C`, the inhibition was -8.18%.

In the case of `O=C(Nc1cccc(O)c1)c1ccc(C(=O)c2ccccc2)o1`, the inhibition is -11.2%.

Consider `Cc1ccccc1/[N+]([O-])=C/c1ccncc1`, for which the inhibition was -5.47%.

As for `O=C(NCCCNC(=O)c1ccccc1Cl)c1cnccn1`, the inhibition is -8.25%.

For `CCOc1ccccc1NC(=O)COc1ccc(S(=O)(=O)N2CCCC2)cc1`, the inhibition is -35.5%.

In the case of `CSCCC(NC(N)=O)C(=O)N(C)CC(=O)Nc1ccc(C)cc1` (stereo unspecified), the inhibition is -0.9%.

For the compound `N#Cc1cccc(CN2CCC(=O)N(CCO)CC2)c1`, the inhibition was -7.6%.

Turning to `C=C1C(C(C)C)N(C)C2=NC(c3ccccc3)CC(=O)N12` (stereo unspecified), the inhibition was -4.18%.

As for `Cc1cc(C)c(C#N)c(N2CCC(C(N)=O)CC2)n1`, the inhibition is -15.2%.

Consider `C/C(CC(=O)Nc1ccc(N(C)C)cc1)=N\NC(=O)c1ccccc1F`, for which the inhibition was -16.7%.

For `CCOC(=O)c1cc(-c2ccc(Cl)s2)nc2c1c(C)nn2C`, the inhibition is -14.6%.

Consider `Cc1cccc(C)c1NC(=O)CN1C(=O)C(C)Oc2ccccc21` (stereo unspecified), for which the inhibition was 1.63%.

By inhibition is commonly meant the drop in the measured response relative to a control, in per cent.

For the origin of these results see PubChem BioAssay AID1117279 (The Scripps Research Institute Molecular Screening Center, 2014).
